What all share (experiment): NCI-60 one-dose screen, 48 h (100 = growth as untreated, 0 = no growth, -100 = all killed)
One experiment deals with SR leukemia. Conditions: 10 µM unless noted.
For the next experiment, the system named is RPMI-8226 leukemia. Conditions: 10 µM unless noted.
Another experiment has as its system OVCAR-8 ovarian. The conditions noted are these: 10 µM unless noted.
For another experiment, the system named is OVCAR-5 ovarian. The conditions noted are these: 10 µM unless noted.
A further experiment relates to OVCAR-4 ovarian. The conditions noted are these: 10 µM.
For another experiment, the system named is SK-OV-3 ovarian. The conditions noted are these: 10 µM unless noted.
The test system of a further experiment is OVCAR-3 ovarian. The conditions noted are these: 10 µM unless noted.
A further experiment relates to HS 578T breast. Conditions: 10 µM unless noted.
The next experiment deals with T-47D breast. The conditions noted are these: 10 µM unless noted.
Another experiment concerns MDA-MB-435 melanoma. Conditions: 10 µM unless noted.
Another experiment deals with SW-620 colon. Conditions: 10 µM unless noted.
The test system of the next experiment is MCF7 breast. The conditions noted are these: 10 µM unless noted.
A further experiment has as its system HCT-116 colon. The conditions noted are these: 10 µM unless noted.
The subject of another experiment is KM12 colon. The conditions noted are these: 10 µM unless noted.
A further experiment deals with NCI/ADR-RES ovarian. Conditions: 10 µM unless noted.
For a further experiment, the system named is HCC-2998 colon. The conditions noted are these: 10 µM unless noted.
The subject of another experiment is BT-549 breast. Conditions: 10 µM unless noted.
The test system of the next experiment is IGROV1 ovarian. Conditions: 10 µM unless noted.

Compounds without any hit were thinned out: in the full panel of roughly 83,000, 20% have a hit.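 Single-concentration screen, 48 h exposure, 96-well plates. Endpoint: percent growth. Below 10 = active.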 Unmarked numbers belong to inactive results. The source made the active and inactive calls.

As to `CN(C)Cc1ccc[nH]1`, the growth with SR leukemia is 102%; in the experiment on RPMI-8226 leukemia, 136%; in the experiment with OVCAR-8 ovarian, 95.1%; in the experiment with OVCAR-5 ovarian, 76.3%; with OVCAR-4 ovarian it was 109%; with SK-OV-3 ovarian, 106%. Further, the growth in the experiment with OVCAR-3 ovarian was 99.5%; in the experiment with HS 578T breast it was 113%; in the experiment on T-47D breast, 83.5%; in the experiment with MDA-MB-435 melanoma, 110%; with SW-620 colon, 94.6%; with MCF7 breast, 97.9%. Besides, the growth is 77.5% with HCT-116 colon and 108% in the experiment on KM12 colon.
`CC1(C)OC2[C@@H](CNC(=O)NC(=O)NC(=O)CI)O[C@@H](n3cnc4c(NC(=O)Nc5ccccc5)ncnc43)[C@H]2O1` (some centres not stated): the growth in the experiment on SR leukemia is -50.8% (active); with RPMI-8226 leukemia, 64.2%; in the experiment with OVCAR-8 ovarian, 75.9%; in the experiment with OVCAR-5 ovarian, 93%; with OVCAR-4 ovarian, 73.5%; with SK-OV-3 ovarian, 105%. Further, the growth in the experiment with OVCAR-3 ovarian was -32.6% (active); in the experiment on NCI/ADR-RES ovarian, 84.6%; in the experiment on T-47D breast it was 49%; with MDA-MB-435 melanoma, 83.8%; in the experiment on SW-620 colon it was -41.9% (active); with MCF7 breast it was 33%. The figures for the growth with HCT-116 colon, in the experiment on HCC-2998 colon and in the experiment on KM12 colon were 51.2%, 94% and 84.2%, respectively.
Regarding `Cc1nc(-c2ccccc2)sc1CC#N`, the growth in the experiment on SR leukemia was 91.6%; in the experiment with RPMI-8226 leukemia, 109%; in the experiment on OVCAR-8 ovarian it was 108%; with OVCAR-5 ovarian it was 105%; in the experiment on OVCAR-4 ovarian, 113%; with SK-OV-3 ovarian, 108%. Also, the growth in the experiment on OVCAR-3 ovarian is 116%; with T-47D breast, 103%; with BT-549 breast, 113%; with MDA-MB-435 melanoma, 105%; in the experiment with SW-620 colon, 103%; with MCF7 breast it was 102%. The growth in the experiment on HCT-116 colon was 108%; with HCC-2998 colon, 109%.
Regarding `C#CC(OC(=O)N(C)C)(c1ccccc1)c1ccc(F)cc1` (configuration not stated), the growth was 108% in the experiment with SR leukemia; 128% with RPMI-8226 leukemia; 93.5% in the experiment on OVCAR-8 ovarian; 93.4% with OVCAR-5 ovarian; 107% with OVCAR-4 ovarian; 114% in the experiment with SK-OV-3 ovarian. Further, the growth in the experiment with OVCAR-3 ovarian was 133%; in the experiment with NCI/ADR-RES ovarian it was 89.3%; in the experiment with T-47D breast, 100%; in the experiment with BT-549 breast, 111%; in the experiment on MDA-MB-435 melanoma, 120%; in the experiment with SW-620 colon it was 107%. For the same compound, the growth with MCF7 breast is 113%; with HCT-116 colon it was 105%; with HCC-2998 colon, 86.3%; in the experiment with KM12 colon, 107%.
`C#CCOc1ccc(C2=NN(CC3CC3)C3N=C(Cl)c4ncn(CC5CC5)c4N23)cc1OCC#C` (configuration not stated): the growth is 65.7% in the experiment on SR leukemia; 73.7% in the experiment on RPMI-8226 leukemia; 71.6% in the experiment on OVCAR-8 ovarian; 96.6% in the experiment with OVCAR-5 ovarian; 71.3% with OVCAR-4 ovarian; 73.8% in the experiment with SK-OV-3 ovarian. In addition, the growth with OVCAR-3 ovarian is 90.4%; in the experiment with HS 578T breast, 79.4%; in the experiment on NCI/ADR-RES ovarian, 85.3%; with T-47D breast, 28.2%; in the experiment with MDA-MB-435 melanoma, 80.8%; with SW-620 colon it was 91.8%. For the same compound, the growth with MCF7 breast is 78.8%; in the experiment on HCC-2998 colon it was 119%.
In the case of `O=C(Nc1cccc(C2=NCCN2)c1)c1cccc(C(=O)Nc2cccc(C3=NCCN3)c2)c1`, the growth in the experiment with SR leukemia is 92.3%; in the experiment with RPMI-8226 leukemia it was 94.3%; with OVCAR-8 ovarian, 101%; with OVCAR-5 ovarian, 95.7%; in the experiment with OVCAR-4 ovarian, 94.7%; in the experiment on SK-OV-3 ovarian, 104%. Further, the growth with HS 578T breast is 98.4%; in the experiment on NCI/ADR-RES ovarian, 98.8%; in the experiment on T-47D breast, 96.7%; with BT-549 breast, 110%; in the experiment with MDA-MB-435 melanoma, 98.8%; with MCF7 breast it was 88.4%. Moreover, the values for the growth in the experiment with HCT-116 colon, in the experiment with HCC-2998 colon and in the experiment on KM12 colon were 99.7%, 107% and 101%, respectively.
`CCOC(CNC(=O)c1cccc([N+](=O)[O-])c1)OCC`: the growth is 95.4% in the experiment with SR leukemia; 141% with RPMI-8226 leukemia; 95.3% in the experiment on OVCAR-8 ovarian; 101% with OVCAR-5 ovarian; 109% in the experiment with OVCAR-4 ovarian; 108% in the experiment with SK-OV-3 ovarian. Further, the growth is 96.5% in the experiment on OVCAR-3 ovarian; 97.9% in the experiment with NCI/ADR-RES ovarian; 92.1% in the experiment on T-47D breast; 103% in the experiment with MDA-MB-435 melanoma; 102% in the experiment on SW-620 colon; 112% in the experiment with KM12 colon.
Take `COc1ccc(C2NC(=O)C(C#N)c3c2sc2c(F)cccc32)cc1` (configuration not stated): the growth with SR leukemia was 22.2%; with RPMI-8226 leukemia, 63.2%; in the experiment on OVCAR-8 ovarian, 69.8%; in the experiment with OVCAR-5 ovarian, 85.6%; with OVCAR-4 ovarian it was 71.4%; in the experiment with SK-OV-3 ovarian, 63.2%. Further, the growth in the experiment with OVCAR-3 ovarian was 0.617% (active); in the experiment with NCI/ADR-RES ovarian, 27.3%; in the experiment on T-47D breast it was 80.2%; in the experiment with BT-549 breast it was 56.4%; in the experiment on MDA-MB-435 melanoma, -9.11% (active); in the experiment with SW-620 colon, 24.4%. Besides, the growth is 32.7% with MCF7 breast, 37.5% in the experiment on HCT-116 colon, 91.5% in the experiment with HCC-2998 colon and 41% in the experiment with KM12 colon.
For the compound `Cc1ccc(S(=O)(=O)Nc2ccccc2)cc1N`, the growth with SR leukemia is 92.2%; in the experiment with RPMI-8226 leukemia it was 123%; in the experiment with OVCAR-8 ovarian it was 95.4%; in the experiment on OVCAR-5 ovarian, 91.3%; in the experiment on OVCAR-4 ovarian, 111%; with SK-OV-3 ovarian, 104%. The growth was 95.6% in the experiment with OVCAR-3 ovarian; 91% in the experiment with NCI/ADR-RES ovarian; 101% in the experiment with T-47D breast; 49.5% with BT-549 breast; 92.6% in the experiment with MDA-MB-435 melanoma; 99.7% in the experiment on SW-620 colon. In addition, the growth in the experiment on MCF7 breast was 91.8%; in the experiment on KM12 colon, 107%.
For the compound `CCCCCCSc1ncnc2nc[nH]c12`, the growth with SR leukemia is 85.2%; in the experiment on RPMI-8226 leukemia, 84.8%; in the experiment with OVCAR-8 ovarian, 95.5%; in the experiment on OVCAR-5 ovarian, 98.9%; in the experiment with OVCAR-4 ovarian it was 88.4%; in the experiment on IGROV1 ovarian it was 82.6%. Also, the growth in the experiment on OVCAR-3 ovarian was 103%; in the experiment on HS 578T breast it was 102%; in the experiment with NCI/ADR-RES ovarian, 91.3%; in the experiment on T-47D breast it was 73.1%; in the experiment on BT-549 breast, 82.6%; with MDA-MB-435 melanoma, 84.9%. For the same compound, the growth in the experiment on SW-620 colon is 101%; in the experiment on MCF7 breast it was 94.6%; in the experiment with HCT-116 colon, 85.1%; in the experiment with HCC-2998 colon, 93.5%; in the experiment with KM12 colon, 86%.

(Values after PubChem BioAssay (NCI).)
